Screens from PubChem BioAssay.
Only a selection was taken, and hits are over-represented in it overall.
Dicer processing: inhibitors of Dicer pre-microRNA processing, primary screen, biochemical, cat-ELCCA, chemiluminescence; z-score at 25 µM; cat-ELCCA pre-miR-21 Dicer processing; hits give high values; 47,000 tested, 6% active; Endoribonuclease Dicer (Homo sapiens), Q9UPY3; AID 1347074, 2019; in the data active means z-score above about 3, passing the limit was not always enough;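 further: higher signal means more uncleaved substrate so more Dicer inhibition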
Target sequence (Q9UPY3 whole entry, looked up): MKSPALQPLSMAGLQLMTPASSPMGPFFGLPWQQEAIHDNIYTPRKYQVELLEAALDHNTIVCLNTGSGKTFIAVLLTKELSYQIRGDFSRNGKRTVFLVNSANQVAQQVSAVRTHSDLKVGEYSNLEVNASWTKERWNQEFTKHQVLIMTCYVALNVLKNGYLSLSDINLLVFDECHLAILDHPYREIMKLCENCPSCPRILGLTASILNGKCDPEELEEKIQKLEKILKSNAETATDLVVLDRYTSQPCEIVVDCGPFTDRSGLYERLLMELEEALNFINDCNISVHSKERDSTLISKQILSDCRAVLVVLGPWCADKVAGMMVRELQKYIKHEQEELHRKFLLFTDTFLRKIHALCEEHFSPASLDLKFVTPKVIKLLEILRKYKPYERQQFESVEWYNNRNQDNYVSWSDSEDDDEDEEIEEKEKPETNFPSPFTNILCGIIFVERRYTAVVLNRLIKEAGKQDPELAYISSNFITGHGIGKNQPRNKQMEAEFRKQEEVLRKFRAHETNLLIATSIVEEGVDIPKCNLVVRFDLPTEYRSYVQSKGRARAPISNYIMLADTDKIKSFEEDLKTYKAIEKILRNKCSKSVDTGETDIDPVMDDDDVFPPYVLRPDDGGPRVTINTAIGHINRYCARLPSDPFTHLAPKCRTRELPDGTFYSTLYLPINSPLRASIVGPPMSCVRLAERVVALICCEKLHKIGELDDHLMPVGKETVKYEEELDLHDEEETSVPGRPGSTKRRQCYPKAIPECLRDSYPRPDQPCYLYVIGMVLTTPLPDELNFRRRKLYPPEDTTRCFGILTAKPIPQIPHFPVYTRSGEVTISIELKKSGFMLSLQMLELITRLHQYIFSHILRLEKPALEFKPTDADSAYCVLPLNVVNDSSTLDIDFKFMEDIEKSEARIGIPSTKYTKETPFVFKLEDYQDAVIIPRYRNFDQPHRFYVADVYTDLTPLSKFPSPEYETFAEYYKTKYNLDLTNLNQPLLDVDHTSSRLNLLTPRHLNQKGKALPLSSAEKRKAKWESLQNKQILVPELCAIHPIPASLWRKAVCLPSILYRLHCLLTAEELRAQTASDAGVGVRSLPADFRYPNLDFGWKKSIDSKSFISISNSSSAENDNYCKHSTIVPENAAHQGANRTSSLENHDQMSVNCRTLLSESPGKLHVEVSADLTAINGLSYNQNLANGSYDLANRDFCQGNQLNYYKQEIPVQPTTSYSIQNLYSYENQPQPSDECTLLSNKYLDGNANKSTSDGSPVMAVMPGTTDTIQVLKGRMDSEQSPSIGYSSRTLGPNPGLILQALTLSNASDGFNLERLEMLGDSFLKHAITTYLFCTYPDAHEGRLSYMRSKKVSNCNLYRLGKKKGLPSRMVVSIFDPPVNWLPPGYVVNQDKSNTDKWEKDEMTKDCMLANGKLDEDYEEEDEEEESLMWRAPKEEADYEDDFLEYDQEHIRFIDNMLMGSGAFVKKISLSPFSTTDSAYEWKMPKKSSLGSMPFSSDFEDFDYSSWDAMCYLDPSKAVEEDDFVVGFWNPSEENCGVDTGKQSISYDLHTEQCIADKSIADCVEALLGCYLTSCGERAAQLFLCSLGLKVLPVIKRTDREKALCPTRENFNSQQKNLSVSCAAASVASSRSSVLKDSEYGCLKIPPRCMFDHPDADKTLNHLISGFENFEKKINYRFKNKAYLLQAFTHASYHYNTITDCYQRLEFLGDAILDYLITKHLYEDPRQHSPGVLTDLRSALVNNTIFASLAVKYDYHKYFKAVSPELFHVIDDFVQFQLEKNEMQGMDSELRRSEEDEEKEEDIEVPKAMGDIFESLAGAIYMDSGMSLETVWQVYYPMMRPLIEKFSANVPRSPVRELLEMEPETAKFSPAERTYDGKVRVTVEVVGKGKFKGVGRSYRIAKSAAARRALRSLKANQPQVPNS
Each line names hits and unclear results; the compound was inactive in the other large screens.

Cc1cccc(C)c1NC(=O)NCc1ccccc1	none
CC(C)(C1=N[C@@H](C(C)(C)C)CO1)C1=N[C@@H](C(C)(C)C)CO1	none
CCOC(=O)c1c(NS(=O)(=O)c2ccc(C)cc2)sc(C)c1-c1ccccc1	none
COc1ccc(-c2[nH]ncc2/C=C(\C#N)S(C)(=O)=O)cc1	none
Cc1cccn2c(=O)c(NC(=O)c3ccc(F)cc3)cnc12	none
O=C1/C(=C/c2ccc(F)cc2)CN(Cc2ccccc2)C/C1=C\c1ccc(F)cc1	Dicer processing 4.2
S=C(NNc1ccccc1)c1ccccc1	Dicer processing 5.2
CCOC(=O)c1cc(-c2ccccc2)n(-c2ccc(N3CCOCC3)cc2)c1C	Dicer processing 4.28
CCOC(=O)CCC(C#N)(c1cccs1)N1CCOCC1 (stereo not drawn)	none
COC(=O)C(O)(NC(=O)c1ccccc1Cl)C(F)(F)F (stereo not drawn)	Dicer processing 3.85
CCOC(=O)c1cc(C#N)c(Sc2n[nH]c(=O)n2C(C)C)nc1C(F)(F)F	none
O=C(Nc1nnn(-c2ccc([N+](=O)[O-])cc2)c1-c1ccccc1)N1CCOCC1	none
O=S(=O)(c1ccccc1)c1ccc(S(=O)(=O)N2CCOCC2)s1	none
Cc1ccc(CNC(=O)Nc2ccc(OCc3ccccc3)cc2)n1C	none
O=C1c2ccccc2C(=O)N1CNc1ccc(Oc2ccccc2)cc1	Dicer processing 3.8
Cc1oc2ccc(NS(=O)(=O)c3cccc4ccccc34)cc2c1C(=O)OC(C)C	none
CCc1ccc(C2C3=C(CCCC3=O)Nc3[nH]n(-c4ccccc4)c(=O)c32)cc1 (stereo not drawn)	none
CC(C)(C)NC(=O)C1C2CC3(Oc4ccc5ccccc5c42)N1c1ccccc1C3(C)C (stereo not drawn)	none
CSc1sc(C(=O)N2CCOCC2)cc1-c1nc(-c2ccc(Cl)cc2)cs1	none
O=c1c(-c2cccc(Cl)c2)c(C(F)(F)F)oc2cc(O)ccc12	none
COc1ccc(C2Nc3ccccc3-c3cc(C)nn32)c(OC)c1 (stereo not drawn)	none
CCNC(=O)C(NC(=O)OC(C)(C)C)C(C)OCc1ccccc1 (stereo not drawn)	Dicer processing 4.7
O=C(NNC(=S)Nc1ccc(F)cc1)c1ccccc1Cl	Dicer processing 4.7
Cc1onc(-c2ccccc2Cl)c1NC(=O)Nc1c(-c2ccccc2Cl)noc1C	none
COc1cc(C(F)(F)F)c(C(=O)Nc2c(C)cccc2C)cn1	none
CCOc1ccc2noc3c2c1C(=O)c1ccccc1-3	none
CC(C)c1ccc(COC(=O)Nc2ccc(CSc3ccc(Cl)cc3)o2)cc1	none
Cc1ccc(C(=O)NNc2ncnc3cc(-c4ccc(C(C)(C)C)cc4)sc23)cc1	Dicer processing 6.16
Fc1cccc(CN2CCN(Cc3ccco3)CC2)c1	Dicer processing 3.5
C=C(C)Cc1c(COC)nc(SCC(=O)C(C)(C)C)[nH]c1=O	none
CCOC(=O)c1cnn(-c2ccccc2)c1NC(=O)Nc1cccc(Cl)c1	none
N#Cc1c(SCC(N)=O)nc2c(c1-c1cccnc1)CCC2	none
C#CC1(NS(=O)(=O)c2ccc(C(=O)OCC)cc2)CCCCC1	none
Cc1ccc(S(=O)(=O)NCCCN(C)C)c(C)c1F	none
COc1ccc2c(c1)CCc1sc(NC(=O)c3cccs3)nc1-2	none
CCOc1cc(C)c(S(=O)(=O)Nc2cc(C)ccn2)cc1C	none
Cc1oc(C(C)(C)C)cc1C(=O)Nc1ccc(N(C)C)cc1	none
CC(C)(C)NC(=S)N/N=C/c1ccc(O)cc1	none
CC(=O)Nc1cc(C)c(Br)cc1[N+](=O)[O-]	none
CC(=O)NNc1ncnc2cc(-c3ccc(C(C)(C)C)cc3)sc12	none
CCOC(=O)c1c(N)sc(C)c1C	none
Cn1c(=O)c2c(nc(NCCCO)n2Cc2ccccc2F)n(C)c1=O	none
COC(=O)c1c(NC(=O)CCC(=O)O)sc2c1CC(C)(C)OC2	none
CCCc1cnc(N2CCN(S(=O)(=O)c3ccc(CNC(=O)c4ccccc4)s3)CC2)nc1	none
CC(=O)c1sc(-c2c(Cl)cc(C(F)(F)F)cc2Cl)nc1C	none
C=CCN1C(=O)C2(/C(=C(/O)c3ccc(F)cc3)C(=O)C(=O)N2CCCN(C)C)c2ccccc21 (stereo not drawn)	none
Cc1ccc(CSc2nnc(-c3cc(C)n(-c4ccc([N+](=O)[O-])cc4)n3)n2C)cc1	none
N#C/C(=C\N1CCN(C(c2ccccc2)c2ccccc2)CC1)S(=O)(=O)c1ccccc1	none
O=C(Cc1ccccc1)N(c1ccc2oc(=O)sc2c1)S(=O)(=O)c1cccs1	Dicer processing 5.4
O=S(=O)(c1ccc(-c2cn3ccccc3n2)cc1)N1CCOCC1	none
O=c1c(-c2ccc(O)cc2)coc2cc(O)cc(O)c12	none
CCC(C)c1ccc(NCN2C(=O)c3ccccc3C2=O)cc1 (stereo not drawn)	Dicer processing 3.1
Cc1cc2cc(N(C(=O)c3ccncc3)S(=O)(=O)c3cc(C)c(C)cc3C)ccc2o1	none
CC(C)OC(=O)c1cccc2c1-c1ccccc1C2=O	none
CC(CN1CCN(Cc2ccccc2)CC1)N(C(=O)C1CCC1)c1ccccn1 (stereo not drawn)	none
N#CCC(=O)NCc1ccc(F)cc1F	none
Cc1nnc2n1NC(c1ccc(Cl)cc1)C(C(=O)Nc1ccc(Br)cc1)S2 (stereo not drawn)	none
CCC(C)Nc1ncnc2sc3c(c12)CCCC3 (stereo not drawn)	none
